{"source": "PubChem BioAssay AID896", "about": "(National Center for Advancing Translational Sciences (NCATS), 2007)", "note": "The list shows a part of the results. Records with an inconclusive call do not appear. The source made the active and inactive calls. Calls come from the whole dose curve; as a rule, active = well fitted inhibition curve with a large enough effect in the main read-out, with a control signal flat; inconclusive = small, poorly fitted or top-dose-only effect, or a change in a side signal; inactive = no such curve, though single readings can be large or run the other way."}
{"target": "Caspase-1 (Homo sapiens) (UniProt P29466)", "test": "Confirmation Concentration-Response Assay for Allosteric/Competitive Inhibitors of Caspase-1", "conditions": "purified caspase-1, fluorogenic substrate cleavage; series mostly up to 57.5 µM", "text": "NIH Molecular Libraries Screening Centers Network [MLSCN]\nNIH Chemical Genomics Center [NCGC]\nPI Name: Dr. James Wells,\nDr. Enrique Perez-Paya, Dr.Janice Williams, Dr. Dennis Wolan, a person\nThe caspases (Cysteine Aspartyl Protease) comprise a related family of 14 dimeric proteases that are critical mediators of apoptosis (programmed cell death) and inflammation. The caspases represent an important class of drug targets for stroke, ischemia, cancer and inflammatory diseases. […] One goal of this project was to identify compounds that act as allosteric inhibitors via stabilizing the procaspase form of the enzyme. […]\nThe biochemical assay was configured using purified caspase 1 at a high enzyme concentration to promote formation of the homodimers and thus facilitate the identification of allosteric inhibitors. […] After initiation of the assay with substrate the plates were rapidly read using an automated robotic system (Kalypsys, Inc.) to maintain consistent timing. […] Product formation was also measured after 1 hour. […]\nCaspase 1 was prepared in buffer (50 mM HEPES pH 7.5, 50 mM KCl, 200 mM NaCl, 10 mM DTT, 0.1% CHAPS) at a concentration of 66.6 nM and 3 uL was dispensed to all wells using black solid Kalypsys 1536-well plates. […] The plates were then exposed using 405 nm excitation/520 nm emission filters for 4 sec and read at 20 sec intervals for 3 min. […]"}
{"smiles": "Cc1nc2c(C(=O)NCc3ccc4c(c3)OCO4)c[nH]n2c(=O)c1Cc1ccccc1F", "outcome": "inactive"}
